Measurements published in PubChem BioAssay (NCATS).
Records with an inconclusive call do not appear. The source made the active and inactive calls. Unless noted, the call rests on the fitted dose curve; in most records, active means well fitted curve in the direction sought with a large enough effect; inconclusive means small, poorly fitted or top-dose-only effect, or another doubt; inactive means no such curve, though single readings can be large; an effect the other way counts as inactive or inconclusive.

Columns and labels:
[1] = Primary qHTS for small molecule stabilizers of the endoplasmic reticulum resident proteome: Secreted ER Calcium Modulated Protein (SERCaMP) assay (AID 1508630); further: on the % scale 0 is the no-effect control and ±100 the full control effect
How it was run: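 GLuc-SERCaMP-expressing SH-SY5Y cells, pretreated 16 h with compound, are challenged with thapsigargin to empty ER calcium stores; after 4 h, coelenterazine is added directly to the medium and luminescence is imaged.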

[2] = Counterscreen qHTS for small molecule stabilizers of the endoplasmic reticulum resident proteome: GLuc-NoTag assay (AID 1508627);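 further: SH-SY5Y cells given compound then 100 nM thapsigargin to empty ER calcium; 0% = thapsigargin alone and -100% = DMSO vehicle control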
How it was run: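 Luminescence of Gaussia luciferase secreted into the medium (coelenterazine, 0.07x final, unlysed cells) was the read-out. Human SH-SY5Y neuroblastoma cells constitutively secreting untagged GLuc received compound for 19 h, then 100 nM thapsigargin for 4 h.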

[3] = Validation of Assay for Modulators of Lamin A Splicing (AID 1459; active means well fitted curve in the direction sought with a large enough effect in the signal ratio; the % refers to the signal ratio;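 further: cells exposed to compound for two days before reading; 0% is about no effect; ratio rise marks activators and ratio drop marks inhibitors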)
How it was run: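 S3 HeLa stably expressing lamin A-EGFP splicing minigene and DsRed2, 600 cells/well in Opti-MEM with 2% FBS, treated 48 h at 37C; laser-scanning cytometry gives GFP/RFP total intensity ratio; ancitabine positive control, 0.5% DMSO vehicle.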

[4] = qHTS Assay for Lipid Storage Modulators (AID 1519; calls by dose curve); conditions: Drosophila S3 cells, BODIPY lipid droplet/cell ratio, laser cytometry, cells loaded with oleic acid
How it was run: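 Cells seeded at 5,000 per well were treated with compounds over a concentration series and loaded with oleic acid (400 uM, as added). Lipid droplet fluorescence (488 nm excitation, 500-530 nm channel) was read by laser-scanning cytometry and normalized to 20 uM Triacsin C.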

[5] = target: DNA repair nuclease/redox regulator APEX1 (Homo sapiens) (UniProt P27695); experiment: qHTS Validation Assay for Inhibitors of the Human Apurinic/apyrimidinic Endonuclease 1 (APE1) (AID 1705;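 further: TAMRA fluorescence gain over two minutes as APE1 cuts a quenched THF abasic duplex; on the % scale 0 is the no-effect control and ±100 the full control effect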)
How it was run: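 Fluorogenic double-stranded THF abasic-site substrate (5'-TAMRA/3'-BHQ-2), 50 nM final. Enzyme preincubated with compound 15 min at room temperature, then substrate added. Kinetic fluorescence (ex 525/em 598 nm) read three times at 60 s intervals; activity taken as third-minus-first read difference.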

[6] = Counterscreen for APE1 Inhibitors: Fluorescent Dye Displacement Validation Assay (AID 1707);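 further: plate controls were ThO with dsDNA and no compound for no effect and ThO without dsDNA for full effect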
How it was run: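 ThO 250 nM + dsDNA 50 nM (THF abasic site, 5'-TAMRA), Tris-HCl pH7.5/50mM NaCl/2 mM MgCl2/0.01% Tween-20; compounds pin-transferred; ex 480/em 540 nm endpoint. Neutral = no compound; no-DNA ThO wells = negative control.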

[7] = target: Endonuclease 4 (Escherichia coli (strain K12)) (UniProt P0A6C1); experiment: Counterscreen for APE1 Inhibitors: qHTS Validation Assay for Inhibitors of Endonuclease IV (AID 1708); further: on the % scale 0 is the no-effect control and ±100 the full control effect
How it was run: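 Enzymatic AP-site incision assay using a double-stranded THF substrate labelled with TAMRA and BHQ-2; released fluorescence signals activity. Enzyme 2 nM, substrate 50 nM, 15 min compound preincubation.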

[8] = qHTS for differential inhibitors of proliferation of Plasmodium falciparum line 7G8 (AID 1815);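 further: potency means the concentration at half of the fitted maximal effect; parasite growth measured after three days of incubation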
[9] = qHTS for differential inhibitors of proliferation of Plasmodium falciparum line GB4 (AID 1816); conditions: Potency: Plasmodium falciparum GB4 proliferation inhibition;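 further: potency means the concentration at half of the fitted maximal effect; parasite growth measured after 72 h incubation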
[10] = qHTS for differential inhibitors of proliferation of Plasmodium falciparum line 3D7 (AID 1876); further: potency means the concentration at half of the fitted maximal effect
[11] = qHTS for differential inhibitors of proliferation of Plasmodium falciparum line W2 (AID 1883); conditions: Potency: Plasmodium falciparum W2 proliferation inhibition;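 further: potency means the concentration at half of the fitted maximal effect; parasites grown with compound for 72 h before lysis and staining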
[12] = qHTS for differential inhibitors of proliferation of Plasmodium falciparum line HB3 (AID 1886); conditions: Potency: Plasmodium falciparum HB3 proliferation inhibition;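 further: potency means the concentration at half of the fitted maximal effect; parasites grown with compound for 72 h before SYBR Green readout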
[13] = qHTS Assay for Modulators of Human Peripheral Myelin Protein 22 (PMP22) Expression/Activity (AID 1967; active means well fitted curve in the direction sought with a large enough effect in the signal ratio; the % refers to the signal ratio;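 further: 0% = untreated cells and 100% end not stated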)
How it was run: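 Mouse MSC80 Schwann cells carrying Pmp22 promoter–green click beetle luciferase plus EF-alpha–red luciferase control, dosed 24 h at 37 °C. Dual-filter luminescence, overlap-corrected; %Activity from green/red ratio normalised to untreated cells, concentration-response curves fitted.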

[14] = target: Ferritin light chain (Equus caballus) (UniProt P02791); experiment: qHTS Validation Assay for Identification of Novel General Anesthetics (AID 2323); further: on the % scale 0 is the no-effect control and ±100 the full control effect
How it was run: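 Horse-spleen apoferritin (10 uM) in PBS with 50% saturated 1-aminoanthracene; compounds pin-transferred, 10 min at room temperature. Fluorescence read at 380/535 nm, normalized to free 1-AMA and 1-AMA/apoferritin values; four-parameter Hill fit.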

[15] = target: ATP-dependent DNA helicase Q1 (Homo sapiens) (UniProt P46063); experiment: qHTS Validation Assay for Inhibitors of RecQ-Like Dna Helicase 1 (RECQ1) (AID 2353);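 further: plate controls were DMSO vehicle for no effect and enzyme-free control for full effect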
How it was run: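 50 nM RECQ1T1 preincubated 15 min with compound in Tris pH 8.0 buffer with MgCl2, DTT, Tween-20 and 2.5 ug/ml poly(dI-dC); started with 200 nM TAMRA/BHQ-2 forked duplex and 2 mM ATP. Unwinding read as fluorescence (525/598 nm), two reads 2 h apart.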

[16] = Validation screen for inhibitors of Lassa infection (AID 463096; calls by dose curve; further: on the % scale 0 is the no-effect control and ±100 the full control effect)
[17] = Validation screen for small molecules that induce DNA re-replication in MCF 10A normal breast cells (AID 463097); further: 0% is about no effect; nearly all actives have a fitted effect of over 60% in size
How it was run: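 MCF 10A cells exposed to compound 48 hr at 37 C, 5% CO2, then Hoechst-stained 40 min. Laser-scanning imaging of nuclear DNA content (405 nm ex, 500-530 nm em); re-replication scored as rise in nuclei with elevated fluorescence intensity.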

[18] = target: M-phase phosphoprotein 8 (Homo sapiens) (UniProt Q99549); experiment: qHTS Validation Assay for Inhibitors for MPP8 Chromodomain Interactions with Methylated Histone Tails (AID 488949); further: top concentration of the series differs between compounds; on the % scale 0 is the no-effect control and ±100 the full control effect; nearly all actives have a fitted effect of over 55% in size
How it was run: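 MPP8 (50 nM) was pre-bound to 50 nM biotinylated H3(1-18)K9me3 peptide in PBS pH 7.4 with 0.01% Tween-20. Compounds were then added for 30 min at room temperature, and complex disruption was read by AlphaScreen with streptavidin donor and nickel-chelate acceptor beads.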

[19] = target: Transient receptor potential cation channel subfamily V member 1 (Homo sapiens) (UniProt Q8NER1); experiment: HTS Assay for Compounds that Act as Enhancers of the Vanilloid Receptor 1 (AID 488979); further: 0% is about no effect
How it was run: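 Calcium influx kinetics via Fluo-8 (480/520 nm) in TRPV1-expressing cells, 2000/well cultured overnight at 35.5C. Compound-alone read 3 min (agonist phase), followed by EC20 capsaicin challenge for 2 min (enhancer phase).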

[20] = target: Thyrotropin receptor (Homo sapiens) (UniProt P16473); experiment: qHTS Assay for Antagonists of the Thyroid Stimulating Hormone Receptor (AID 488980); further: 0% is about no effect
How it was run: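 TSHR-transfected HEK293 cells (2000/well) in HEPES-buffered HBSS with 70 uM RO 20-1724 were stimulated with 4 nM TSH (EC80, final) in the presence of compound. cAMP was measured by HTRF competition after lysis and 30 min at RT.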

[21] = target: Thyrotropin-releasing hormone receptor (Homo sapiens) (UniProt P34981); experiment: qHTS for Small Molecule Agonists and Allosteric Enhancers of Human TRH Receptor: Validation Screen for Agonists (AID 493127;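 active means calcium activation more than 3 SD above the typical response in the agonist read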;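 further: intracellular calcium rise by fluo-8 fluorescence before TRH EC20 addition; 0% is about no effect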); conditions: TRH receptor agonist cell assay; at 2 µM; stronger effect = higher value
How it was run: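 TRHR-expressing cells were plated overnight in serum-containing medium, then loaded with fluo-8 calcium dye at room temperature for 30 min–1.5 h. After a 10 s baseline, compound was pin-transferred and calcium fluorescence (ex 480/em 530) read kinetically for agonist response.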

[22] = target: Galactokinase (Homo sapiens) (UniProt P51570); experiment: qHTS Validation Assay for Inhibitors of Human Galactokinase (GALK) (AID 493189); further: 0% is about no effect
How it was run: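 GALK (5 nM) with 35 uM ATP and 100 uM galactose in HEPES pH 8.0 with MgCl2, NaCl, DTT and BSA. Reaction ran 1 h at room temperature. Residual ATP read by Kinase-Glo Plus luminescence.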

[23] = target: Voltage-gated inwardly rectifying potassium channel KCNH2 (Homo sapiens) (UniProt Q12809); experiment: qHTS Assay for Small Molecule Inhibitors of the Human hERG Channel Activity (AID 588834);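 further: top concentration of the series differs between compounds; on the % scale 0 is the no-effect control and ±100 the full control effect; lower thallium flux fluorescence means stronger hERG block; nearly all actives have a fitted effect of over 50% in size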
How it was run: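 U2OS cells BacMam-transduced with hERG, 2000 cells/well, compound ~10 min at 37 °C before stimulation buffer. FluxOR thallium flux fluorescence read kinetically on FDSS; decrease indicates block; AC50 from Hill fits.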

Chain of Voltage-gated inwardly rectifying potassium channel KCNH2 (Homo sapiens) (Q12809 whole entry, looked up): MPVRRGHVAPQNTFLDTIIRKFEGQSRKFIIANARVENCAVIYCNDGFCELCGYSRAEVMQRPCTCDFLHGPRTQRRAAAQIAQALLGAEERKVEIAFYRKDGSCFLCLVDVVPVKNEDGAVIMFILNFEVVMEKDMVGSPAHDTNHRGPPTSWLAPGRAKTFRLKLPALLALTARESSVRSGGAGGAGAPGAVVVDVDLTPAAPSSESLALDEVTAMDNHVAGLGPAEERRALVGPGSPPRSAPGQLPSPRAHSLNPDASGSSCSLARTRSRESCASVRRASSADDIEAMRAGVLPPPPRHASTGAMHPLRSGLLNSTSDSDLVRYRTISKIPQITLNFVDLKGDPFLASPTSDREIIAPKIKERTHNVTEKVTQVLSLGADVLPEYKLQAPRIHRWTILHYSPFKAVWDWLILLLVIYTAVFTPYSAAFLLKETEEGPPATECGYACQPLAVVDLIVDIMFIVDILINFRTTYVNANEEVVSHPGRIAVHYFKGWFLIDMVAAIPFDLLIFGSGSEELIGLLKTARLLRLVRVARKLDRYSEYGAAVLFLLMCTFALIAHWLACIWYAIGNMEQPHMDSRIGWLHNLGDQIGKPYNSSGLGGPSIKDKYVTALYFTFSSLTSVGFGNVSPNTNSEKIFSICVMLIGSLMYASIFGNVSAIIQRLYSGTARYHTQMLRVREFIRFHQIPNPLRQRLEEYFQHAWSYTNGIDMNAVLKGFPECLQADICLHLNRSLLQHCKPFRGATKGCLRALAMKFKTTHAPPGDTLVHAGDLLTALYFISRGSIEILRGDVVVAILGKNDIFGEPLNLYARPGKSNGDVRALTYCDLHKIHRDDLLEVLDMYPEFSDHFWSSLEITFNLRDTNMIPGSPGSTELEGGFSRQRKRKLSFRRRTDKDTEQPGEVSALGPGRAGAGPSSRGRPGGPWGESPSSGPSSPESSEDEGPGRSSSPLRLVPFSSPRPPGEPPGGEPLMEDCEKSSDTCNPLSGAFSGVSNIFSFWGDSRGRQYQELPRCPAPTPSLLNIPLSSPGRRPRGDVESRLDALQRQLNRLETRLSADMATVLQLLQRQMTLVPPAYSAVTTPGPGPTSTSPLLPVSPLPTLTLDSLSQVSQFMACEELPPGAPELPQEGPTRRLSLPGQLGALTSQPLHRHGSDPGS
Chain of ATP-dependent DNA helicase Q1 (Homo sapiens) (P46063 whole entry, looked up): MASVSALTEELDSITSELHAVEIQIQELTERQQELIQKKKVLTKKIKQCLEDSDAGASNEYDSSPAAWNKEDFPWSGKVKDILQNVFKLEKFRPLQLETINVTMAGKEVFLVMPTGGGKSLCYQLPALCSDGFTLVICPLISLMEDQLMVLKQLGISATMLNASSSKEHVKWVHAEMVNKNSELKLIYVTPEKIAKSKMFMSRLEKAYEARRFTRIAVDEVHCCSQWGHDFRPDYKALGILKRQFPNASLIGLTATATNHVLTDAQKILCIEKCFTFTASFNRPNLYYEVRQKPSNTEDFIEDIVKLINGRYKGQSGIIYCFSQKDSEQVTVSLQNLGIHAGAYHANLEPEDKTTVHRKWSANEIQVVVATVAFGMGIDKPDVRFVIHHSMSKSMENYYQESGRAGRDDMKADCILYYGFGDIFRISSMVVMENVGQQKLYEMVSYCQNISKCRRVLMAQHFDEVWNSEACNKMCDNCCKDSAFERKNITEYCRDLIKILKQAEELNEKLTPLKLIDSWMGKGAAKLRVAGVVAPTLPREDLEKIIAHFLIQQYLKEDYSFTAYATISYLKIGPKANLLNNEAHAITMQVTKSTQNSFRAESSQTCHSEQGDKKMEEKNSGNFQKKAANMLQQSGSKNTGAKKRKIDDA
Chain of Transient receptor potential cation channel subfamily V member 1 (Homo sapiens) (Q8NER1 whole entry, looked up): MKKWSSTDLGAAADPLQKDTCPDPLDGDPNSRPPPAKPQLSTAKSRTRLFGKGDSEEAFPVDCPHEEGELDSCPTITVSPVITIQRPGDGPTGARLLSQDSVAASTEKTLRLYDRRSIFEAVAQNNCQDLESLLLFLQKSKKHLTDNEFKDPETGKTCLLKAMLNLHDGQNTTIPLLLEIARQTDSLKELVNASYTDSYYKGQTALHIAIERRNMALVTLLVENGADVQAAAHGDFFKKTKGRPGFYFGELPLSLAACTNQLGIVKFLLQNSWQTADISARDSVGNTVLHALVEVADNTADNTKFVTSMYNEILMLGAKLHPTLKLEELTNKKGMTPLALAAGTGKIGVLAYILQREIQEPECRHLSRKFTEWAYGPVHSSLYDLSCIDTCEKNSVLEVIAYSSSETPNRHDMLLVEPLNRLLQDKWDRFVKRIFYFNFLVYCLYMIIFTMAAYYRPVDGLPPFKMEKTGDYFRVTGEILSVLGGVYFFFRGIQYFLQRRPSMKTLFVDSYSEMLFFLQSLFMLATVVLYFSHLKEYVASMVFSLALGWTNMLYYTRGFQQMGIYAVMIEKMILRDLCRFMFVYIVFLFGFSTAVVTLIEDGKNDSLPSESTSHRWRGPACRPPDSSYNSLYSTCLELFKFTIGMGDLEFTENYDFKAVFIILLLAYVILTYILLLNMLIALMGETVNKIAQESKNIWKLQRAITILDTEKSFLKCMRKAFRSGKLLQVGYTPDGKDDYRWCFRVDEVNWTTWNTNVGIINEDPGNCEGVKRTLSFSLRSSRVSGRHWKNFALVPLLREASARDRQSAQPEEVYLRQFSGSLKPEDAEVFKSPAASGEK
Chain of Thyrotropin-releasing hormone receptor (Homo sapiens) (P34981 whole entry, looked up): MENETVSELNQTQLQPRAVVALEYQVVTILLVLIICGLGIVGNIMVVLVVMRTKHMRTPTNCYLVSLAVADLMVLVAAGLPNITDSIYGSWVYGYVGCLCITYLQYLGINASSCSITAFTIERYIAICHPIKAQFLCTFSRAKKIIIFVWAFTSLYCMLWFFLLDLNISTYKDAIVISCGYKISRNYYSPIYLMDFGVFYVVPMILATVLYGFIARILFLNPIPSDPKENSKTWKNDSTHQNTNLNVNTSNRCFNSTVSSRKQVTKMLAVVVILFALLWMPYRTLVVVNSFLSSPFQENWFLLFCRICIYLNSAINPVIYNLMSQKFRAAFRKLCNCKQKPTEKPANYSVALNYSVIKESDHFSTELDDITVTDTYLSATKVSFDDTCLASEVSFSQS
Chain of Ferritin light chain (Equus caballus) (P02791 2-175 limits assumed): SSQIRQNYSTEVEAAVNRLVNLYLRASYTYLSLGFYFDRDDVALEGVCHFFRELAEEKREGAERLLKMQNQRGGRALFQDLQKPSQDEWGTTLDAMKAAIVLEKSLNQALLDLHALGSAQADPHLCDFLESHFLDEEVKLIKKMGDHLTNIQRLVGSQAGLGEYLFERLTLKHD
Chain of Thyrotropin receptor (Homo sapiens) (P16473 whole entry, looked up): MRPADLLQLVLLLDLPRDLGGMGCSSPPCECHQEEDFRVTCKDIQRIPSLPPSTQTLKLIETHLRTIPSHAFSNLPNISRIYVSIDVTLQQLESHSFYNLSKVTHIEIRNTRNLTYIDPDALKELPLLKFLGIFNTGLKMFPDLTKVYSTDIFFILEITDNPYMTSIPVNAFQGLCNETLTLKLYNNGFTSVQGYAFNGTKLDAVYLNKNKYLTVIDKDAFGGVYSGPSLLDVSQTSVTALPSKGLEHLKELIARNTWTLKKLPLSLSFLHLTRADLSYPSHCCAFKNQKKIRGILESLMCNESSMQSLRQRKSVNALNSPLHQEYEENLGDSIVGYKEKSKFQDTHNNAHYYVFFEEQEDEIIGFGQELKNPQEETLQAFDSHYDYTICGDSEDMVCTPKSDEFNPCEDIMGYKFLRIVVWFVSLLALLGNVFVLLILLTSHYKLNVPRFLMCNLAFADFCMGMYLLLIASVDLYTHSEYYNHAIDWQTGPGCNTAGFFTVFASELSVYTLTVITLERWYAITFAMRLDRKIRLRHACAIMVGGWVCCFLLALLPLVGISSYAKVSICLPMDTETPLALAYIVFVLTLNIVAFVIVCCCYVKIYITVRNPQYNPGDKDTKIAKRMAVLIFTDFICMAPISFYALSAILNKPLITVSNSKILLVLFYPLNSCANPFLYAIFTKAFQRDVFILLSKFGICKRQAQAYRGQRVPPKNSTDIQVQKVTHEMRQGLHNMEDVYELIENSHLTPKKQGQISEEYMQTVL
Chain of M-phase phosphoprotein 8 (Homo sapiens) (Q99549 whole entry, looked up): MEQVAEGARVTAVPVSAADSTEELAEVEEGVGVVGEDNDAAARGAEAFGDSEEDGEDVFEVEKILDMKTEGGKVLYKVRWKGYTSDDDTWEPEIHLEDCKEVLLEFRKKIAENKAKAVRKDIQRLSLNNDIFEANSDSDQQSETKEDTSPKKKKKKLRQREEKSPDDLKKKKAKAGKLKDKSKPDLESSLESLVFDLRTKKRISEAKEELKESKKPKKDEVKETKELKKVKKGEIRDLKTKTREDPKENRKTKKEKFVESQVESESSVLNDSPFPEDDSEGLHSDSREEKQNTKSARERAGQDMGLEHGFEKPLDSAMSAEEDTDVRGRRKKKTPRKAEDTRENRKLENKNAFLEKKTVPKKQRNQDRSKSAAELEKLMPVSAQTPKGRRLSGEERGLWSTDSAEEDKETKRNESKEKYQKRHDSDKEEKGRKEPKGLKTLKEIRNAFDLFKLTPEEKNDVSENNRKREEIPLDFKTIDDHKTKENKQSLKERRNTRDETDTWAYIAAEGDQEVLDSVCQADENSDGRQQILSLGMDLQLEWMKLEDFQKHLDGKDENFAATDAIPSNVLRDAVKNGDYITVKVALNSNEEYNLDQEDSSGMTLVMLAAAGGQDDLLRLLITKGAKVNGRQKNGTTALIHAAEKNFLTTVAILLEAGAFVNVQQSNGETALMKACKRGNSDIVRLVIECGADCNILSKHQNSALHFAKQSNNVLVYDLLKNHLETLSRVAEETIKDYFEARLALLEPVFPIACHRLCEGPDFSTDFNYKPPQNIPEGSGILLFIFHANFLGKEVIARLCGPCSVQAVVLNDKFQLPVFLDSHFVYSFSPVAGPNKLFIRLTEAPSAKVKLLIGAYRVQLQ

O[C@@H]1CCCN2C[C@@H](O)[C@@H](O)C12 (stereo partly drawn)
inactive: Potency [1]

Cc1ccc2c(c1)Cc1c(C(=O)NC3CCCCC3)nn(-c3ccc(Cl)cc3Cl)c1-2
inactive: Potency [1]

CC1CCC2C(C)C(=O)OC3O[C@]4(C)CCC1[C@@]32OO4 (stereo partly drawn)
inactive: Potency [1]

CN1CC[C@@H]2CN3CCc4cccc(c43)[C@@H]2C1
inactive: Potency [2]

CC(O)C(C)OC(=O)[C@@H]1C[C@@H]2c3cccc4c3c(cn4C(C)C)C[C@H]2N(C)C1 (stereo partly drawn)
-0.261%: max response ([4]; measured here: lipid channel max response)
inactive: outcome [3] | activity change, negative = inhibition ([4]; at 57.5 µM (top of the series)) 2.46% | Potency [5] | Potency [6] | outcome [7] | outcome [13] | outcome [14] | Potency [15] | Potency [16] | Potency [17] | Potency [18] | outcome [19] | outcome [20] | activation [21] 4% | outcome [22] | Potency [23] | Potency [1]
-4.58%: max response ([4]; measured here: cell count channel max response)
active: Potency [8] 11.2 µM | Potency [9] 12.6 µM | Potency [10] 12.6 µM | Potency [11] 7.94 µM | Potency [12] 14.1 µM
